# From PubChem BioAssay AID720580 (National Center for Advancing Translational Sciences (NCATS), 2013)
# “And” between values parts separate entries of the source, which are not always exact repeats. Equal values may be shown once. About 1,500 (0.45%) of roughly 330,000 compounds were called active. A call without a number means that no potency is given here. Roughly 6% stayed inconclusive and do not appear here. The sample holds actives, similar compounds and a random draw of the others, so the mix is not that of the screen. The call rests on the fitted dose curve; tested in A549 cells. More than one record can exist for a structure, and the calls need not agree.
# Assay: qHTS for Stage-Specific Inhibitors of Vaccinia Orthopoxvirus: Venus Reporter Primary qHTS; further: nearly all actives have a fitted effect of over 30% in size
# Conditions: Vaccinia virus Venus reporter expression, fluorescence; series mostly up to 36.5 µM
# Potency means the concentration at half of the fitted maximal effect.
row,SMILES,Potency
1,NC(c1ccccc1)c1csc(NC(=O)Nc2cccc(C(F)(F)F)c2)n1 (stereo unspecified),11.2 µM (active)
2,CC(=O)Nc1ccc(-c2csc(NC=C3C(=O)OC(C)(C)OC3=O)n2)cc1,4.47 µM (active)
3,Cc1[nH]c(=O)c(C(=O)/C=C/c2ccccc2)c2c1CCCC2,6.31 µM (active)
4,COc1ccc(/C=C2\SC(=S)N(CCC(=O)N3CCOCC3)C2=O)cc1OC,inactive
5,NC(c1csc(NC(=O)Nc2cccc(C(F)(F)F)c2)n1)C1CCCCC1 (stereo unspecified),10 µM (active)
6,C#CCOCCOCCOCCNc1nc(N2CCN(C(=O)CCCCCCCCCCNC(=O)Cn3cc(CCCCCN)nn3)CC2)nc(N2CCN(C(=O)CCCCCCCCCCNC(=O)[C@H](CO)n3cc(CCCSC)nn3)CC2)n1,10 µM (active)
7,SCc1nc2ccc(Cl)cc2[nH]1,inactive
8,COc1ccc(-c2csc(C(O)c3cccc(Cl)c3)n2)cn1 (stereo unspecified),inactive
9,CCOC(=O)C1CCCN(C(=O)/C=C/c2ccc(OC)cc2)C1 (stereo unspecified),inactive
10,COc1ccc2c(C(=O)c3ccc(C)cc3)n(CCC(N)=O)[n+]([O-])c2c1,inactive
11,CCCCC(=O)N/N=C/c1c(O)n(CC)c(=S)n(CC)c1=O,12.6 µM (active)
12,Cc1cnc(NC(=O)CSc2nnc(-c3ccc(Cl)cc3Cl)n2N)s1,inactive
13,COc1ccc(C(C)(O)c2nc(-c3ccc(C)c(C)c3)cs2)cc1 (stereo unspecified),inactive
14,COc1ccc(NS(=O)(=O)c2ccc3oc(SCC(N)=O)nc3c2)cc1,4.47 µM (active)
15,OC(Cc1ccc2ccccc2n1)c1ccc(Cl)c(Cl)c1 (stereo unspecified),inactive
16,CCCCCc1c(-c2cccc(Br)c2)ncn1CCc1ccccc1OC,inactive
17,NCCCCC(C(=O)O)N(C(=O)OCc1ccccc1)C(=O)OCc1ccccc1 (stereo unspecified),inactive
18,COc1c(O)ccc2c1CN1CCc3cc4c(cc3C1C2)OCO4 (stereo unspecified),11.2 µM (active)
19,CN(Cc1ccccc1F)c1cc2c(c3c1ccn3C)C1CCC2O1 (stereo unspecified),inactive
20,COc1ccc(CCNC(=O)CCc2ccccc2O)cc1OC,inactive
21,COc1cc(CNc2ncnc3c2ncn3[C@H]2CN(Cc3cccs3)C[C@@H](CO)O2)cc(OC)c1OC,inactive
22,Cc1ccc(-c2nn(-c3ccccc3)cc2/C=N/NC(=O)c2ccc3c(c2)OCO3)cc1,inactive
23,CS(=O)c1ccc(/C=C2\C=Cc3ccccc32)cc1 (stereo unspecified),inactive
24,COc1ccc(-c2nn(-c3ccccc3)cc2/C=N/Nc2ccccn2)cc1OC,14.1 µM (active)
25,N=C1c2ccccc2-c2ccccc21,inactive
26,CN(C)CCNC(=O)Nc1cccc(Cl)c1Cl,inactive

row,SMILES,Potency
1,CC1(C(=O)Nc2ccc3c(c2)OCCO3)CCN1C(=O)Cc1cc(F)ccc1F (stereo unspecified),inactive
2,O=C(CCC(=O)N/N=C/c1ccc(Br)o1)N/N=C/c1ccc(Br)o1,inactive
3,O=C(NC1(C(F)(F)F)NC(=O)N(C2CCCCC2)C1=O)c1ccco1 (stereo unspecified),inactive
4,CC(=O)NCCNC(=O)c1cc(-c2cccc3ccccc23)nc2ccccc12,inactive
5,COc1ccc(NC(=O)CN(C)CC(=O)Nc2cccc(C(F)(F)F)c2)cc1,inactive
6,N#Cc1ccc(C(C(=O)NCc2ccccc2)n2c(=O)c(-c3ccco3)nc3ccccc32)cc1 (stereo unspecified),inactive
7,COc1ccc(OC)c(Cc2nnc(CCC(=O)NC3CCCC3)o2)c1,inactive
8,COc1cccc(OCc2nnc3n2N=C(c2ccccc2)C(CC(=O)O)S3)c1 (stereo unspecified),inactive
9,COc1ccc(S(=O)(=O)NCCc2c[nH]c3ccccc23)cc1OC,inactive
10,OCC(O)C(O)C(O)C(O)C=Nc1ccc(/C=C/c2ccnc3ccccc23)cc1 (stereo unspecified),inactive
11,CC(CCC(=O)O)C1CCC2C3C(O)C[C@@H]4CC(O)CC[C@@]4(C)C3CC[C@@]12C (stereo partly specified),inactive
12,CCC(C)CN1C(=O)CSCC1(C)C(=O)NCc1ccccc1 (stereo unspecified),inactive
13,CC(=CCOc1ccc2ccc(=O)oc2c1)C1=CC(=O)C(C)(C)O1,3.55 µM (active)
14,O=C1Nc2ccccc2NC(c2ccc3c(c2)OCO3)=C1N(Cc1ccc(F)cc1)C(=O)c1ccco1,inactive
15,CC1=C(C(=O)Nc2ccccc2)S(=O)(=O)CCO1,0.794 µM (active)
16,CCCCNC(=O)C[C@@H]1C[C@@]2(C(=O)OC)CC(C)(C)CC=C2N(Cc2ccco2)C1=O,inactive
17,CCCC[C@@H]1CN=C(N)N1CCc1cccc(F)c1,inactive
18,COC(=O)c1ccc(NC(=O)CSc2nnc(CNc3ccc(OC)cc3)n2C)cc1,12.6 µM (active)
19,CCCCCc1c(-c2ccc(OC)c(OC)c2)ncn1CCc1ccccc1OC,inactive
20,Cc1c(Cl)c([N+](=O)[O-])nn1CCCC(=O)Nc1cc(Cl)ccc1Cl,inactive
21,CNC(=O)C(NC(=O)c1ccccc1)=C(C)C,inactive
22,O=C(NCc1ccc(F)cc1)c1cc(C2CCCCN2C(=O)C2CCCCC2)on1 (stereo unspecified),inactive
23,O=C1CCN(Cc2ccc(-c3ccccc3)cc2)CCN1Cc1ccccn1,inactive
24,CC(C)(C)NCC(O)COc1cccc2[nH]c(=O)[nH]c12 (stereo unspecified),inactive
25,S=C(c1ccccc1)N1CCCC1,inactive
26,CCn1c(=O)c(=O)[nH]c2c(=O)oc3ccc(S(=O)(=O)Nc4ccc(OC)cc4)cc3c21,inactive

row,SMILES,Potency
1,COc1ccc(C(C)(NC(C)=O)c2nc(-c3ccc(S(C)(=O)=O)cc3)cs2)cc1 (stereo unspecified),inactive
2,CC(C)(C)NC(=O)C(CCc1ccccc1)n1c(=O)c(-c2ccccc2)nc2ccccc21 (stereo unspecified),inactive
3,CC(C)C1C(=O)N(Cc2cn(CCC3OCCO3)nn2)CCS(=O)(=O)N1Cc1ccc(-c2ccccc2C(F)(F)F)cc1 (stereo unspecified),inactive
4,c1ccc2c(c1)[I+]c1ccccc1-2,inactive and 10 µM (active)
5,COc1cc(/C=C2\Oc3ccc(C#Cc4ccc(O)cc4)cc3C2=O)cc(OC)c1,8.91 µM (active)
6,CCCC[C@@H]1CN=C(N)N1CCCC,inactive
7,COc1ccc(Cc2nnc(SCC(=O)c3cccc([N+](=O)[O-])c3)n2C)cc1,inactive
8,COc1ccc(NC(=O)C2Cc3c(-c4ccc5c(c4)OCO5)ccnc3O2)cn1 (stereo unspecified),inactive
9,COc1ccc(OC)c(Cc2cnc3nc(N)nc(N)c3c2C)c1,1.12 µM (active)
10,CCc1ccc(-c2nn(-c3ccccc3)cc2CSC(=N)N)cc1,11.2 µM (active)
11,CCOc1ccc(-c2cc(C(=O)N/N=C/c3ccc(O)cc3)c3ccccc3n2)cc1,inactive
12,C=CCC[C@H](CCCCC)OC(=O)/C=C/[C@H](O)[C@@H](O)C[C@@H](O)CC=C,inactive
13,c1cncc(CNCCc2c[nH]c3ccccc23)c1,inactive
14,CC1(C)OC(=O)C2=C(C[C@@H](C3CC3)O[C@H]2CCc2cccc(Cl)c2)O1,inactive
15,CO[C@H]1O[C@@H]2O[C@@]3(C)CC[C@@H]4[C@@H](C)CC[C@@H]([C@H]1C)[C@@]24OO3,inactive
16,CCOCCC(=O)Nc1ccc2c(c1)c(=O)n(C)n2-c1ccc2ccccc2c1,inactive
17,CCOC(=O)[C@]12CCC=C1N(CCC1=CCCCC1)C(=O)[C@H](CC(=O)NCc1ccc(C)o1)C2,inactive
18,C=CC[C@@H](CC(=O)N[C@H](CO)Cc1ccccc1)C(=O)N[C@@H](COC(=O)[C@@H](CC=C)Cc1ccc(F)cc1)Cc1c[nH]c2ccccc12,inactive
19,Cn1c(Nc2cccc(Cl)c2)nc2ccccc21,inactive
20,COc1cc(OC)c2c(-c3cccc(-c4cccc(N)c4)c3)cc(=O)oc2c1,12.6 µM (active)
21,COc1ccc(S(=O)(=O)N[C@@H]2C=C[C@@H](CC(=O)N3CCc4ccccc4C3)O[C@@H]2CO)cc1,inactive
22,CC(C)CNc1ncnc2c1cnn2Cc1ccc(Cl)cc1,inactive
23,Cc1oc2c(c1C(=O)N1CCOCC1)C(=O)c1ccccc1C2=O,3.16 µM (active)
24,CCCCn1nnnc1C(c1cccc(OC)c1OC)N1CCN(C/C=C/c2ccccc2)CC1 (stereo unspecified),inactive
25,Brc1ccc2nc(-c3ccccc3)c(Cc3ccccc3)n2c1,inactive
26,C#CCOCCOCCOCCNc1nc(N2CCN(C(=O)CCCCCCCCCCNC(=O)[C@H](CCCCN)n3cc(C)nn3)CC2)nc(N2CCN(C(=O)CCCCCCCCCCNC(=O)[C@H](CO)n3cc(CCCSC)nn3)CC2)n1,7.94 µM (active)

row,SMILES,Potency
1,CCCc1c(-c2ccccc2F)ncn1Cc1ccccc1OC,inactive
2,O=S(=O)(Nc1n[nH]c(C(F)(F)F)n1)c1ccccc1,inactive
3,COc1ccc(NC(=O)c2cnc(NS(=O)(=O)c3ccccc3)nc2)cc1,inactive
4,CCCC[C@@H]1CN=C(N)N1CCc1cc(C(F)(F)F)cc(C(F)(F)F)c1,10 µM (active)
5,O=C(c1ccc(C(F)(F)F)cc1)N1CCC(=O)N([C@H](COCc2ccccc2)Cc2ccccc2)CC1,inactive
6,CN(C)C(=O)c1coc2nc3ccccc3nc12,inactive
7,O=C1NC(Nc2nc3ccccc3s2)(C(F)(F)F)C(=O)N1C1CCCCC1 (stereo unspecified),10 µM (active)
8,Cc1noc(C)c1COc1ccc2ccc(=O)oc2c1,inactive
9,Cc1ccccc1Cn1c(C)c(C(=O)NCc2cccc(C(F)(F)F)c2)sc1=O,inactive
10,COc1ccc(Cc2nnc(N/N=C/c3ccccc3O)[nH]c2=O)cc1OC,1.26 µM (active)
11,CN(C)c1ccc(/C=N\Nc2ccc([N+](=O)[O-])cc2[N+](=O)[O-])cc1Cl,inactive
12,CN(C)CCNC(=O)c1ccc(Cl)c2cc3ccccc3nc12,4.47 µM (active)
13,COc1cc(C#Cc2ccc3cc(CCCO)oc(=O)c3c2)cc(OC)c1,inactive
14,CCOc1ccc2nc(N3CCCN(CCCn4cccn4)CC3)nc(C)c2c1,inactive
15,CC(C)OC(=O)c1ccc(COc2ccc3ccc(=O)oc3c2)o1,inactive
16,COC(=O)C1(C(=O)OC)C[C@H](c2ccccc2)N(Cc2ccccc2OC)[C@@H]1c1ccccc1,inactive
17,Cc1ccc(NC(=O)NC(=O)c2ccccc2)cc1F,inactive
18,Cc1ccc(Cc2c(-c3ccco3)nc3ccc(Cl)cn23)cc1,inactive
19,O=C(Nc1ccccc1)c1ccccc1OCc1ccccc1,inactive
20,Cc1ccccc1-c1ccc(Nc2ccc(C(=O)N3CCOCC3)cc2)nn1,inactive
21,CCCCC(CCCC)c1ccc(C=Nc2ccc(/C=C/c3ccnc4ccccc34)cc2)cc1,inactive
22,CN(C)c1ccc(/C=C/c2sc3ccccc3[n+]2C)cc1,inactive
23,CC(=O)N1Cc2cc(C(=O)NCc3cccc(F)c3)nc(-c3cccc(C4=CCCC4)c3)c2[C@H]1CCO,inactive
